# Only some compounds are listed: those with a hit (about 12% of all), similar ones and a draw of the others.
# Shiga toxin inh = inhibitors of Shiga toxin in Vero cells; Vero cells, Shiga toxin protein synthesis inhibition reporter; inhibition, % at 38.7 µM; actives 9.2% (n = 290,000); AID 2315; in the data active means inhibition mostly above about 28%, no sharp cut-off; inactive means mostly below about 43%; further: 0% is about no effect
# Cycloheximide cs = counter-screen for Shiga toxin inhibitors: cycloheximide protein synthesis inhibition. cell reporter, cycloheximide protein synthesis inhibition counterscreen. max response, %. actives 12% (n = 300,000); in the data active means max response mostly above about 13%, no sharp cut-off; inactive means mostly below about 14%; further: read at 38.3 µM for the half of the compounds with a filed dose; 0% is about no effect
# NS1 function inh = inhibitors of influenza NS1 protein function; Potency, µM (titrated, usually from 46.1 µM), for the others: at the top dose activity, positive = more growth; actives 0.4% (n = 270,000); AID 2326; further: potency means the concentration at half of the fitted maximal effect; actives are rising curves; nearly all actives have a fitted effect of over 50% in size
#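 In this qHTS, NS1 from influenza A is expressed in budding yeast, where it slows growth. Cells are switched from glucose to 2% galactose medium (pH 6.0, -URA), treated with compound, and growth recovery is read at OD600.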
# SARS PLP yeast = inhibitors of SARS-CoV papain-like protease in yeast | S. cerevisiae expressing SARS-CoV PLpro, growth rescue | Potency, µM (doses to about 32.9 µM), for the others: at the highest dose activity, positive = growth rescue, most hits filed as activators | actives 0.19% (n = 330,000) | AID 485353; further: potency means the concentration at half of the fitted maximal effect; 0% is about no effect; nearly all actives have a fitted effect of over 55% in size
# * hit, by the source's call; ? = inconclusive; nt = no result shown; + = active, no number. Unless noted, the call rests on the fitted dose curve.
SMILES,Shiga toxin inh,Cycloheximide cs,NS1 function inh,SARS PLP yeast
O=C(/C=C/c1ccc([N+](=O)[O-])cc1)Nc1cccc(S(=O)(=O)NC2=NCCCCC2)c1,nt,nt,nt,1.5%
Cn1c(=O)n(CCOc2ccc(Cl)cc2Cl)c2ccccc21,-8.8,-0.7,-1.8%,-0.9%
COC(=O)CSc1nc2ccc(N)cc2s1,25.5,18.8*,7.4%,-1.8%
O=C(/C=C/c1ccc(F)cc1)N1CCCc2ccccc21,42.9*,38.3,nt,-9.2%
CC(=O)Nc1ccc(N=C(C2=C(O)c3ccccc3C2=O)c2ccccc2)cc1,63.3*,44.0*,nt,-0.3%
COC(=O)C(C)n1cnc2c(nnn2-c2ccc(C)cc2)c1=O (stereo not drawn),19.1*,13.4*,-1.1%,-5.0%
Cc1cccc(N=Nc2cnc(N)s2)c1,48.8*,47.1*,-6.9%,0.0%
COC(=O)c1ccccc1OC(=O)c1cc2ccccc2oc1=O,51.9*,28.8*,-2.5%,0.6%
O=C(Nc1nc(-c2ccc3c(c2)OCO3)cs1)C1CC1,65.6*,44.0*,-52.6%,-12.7%
O=C(O)Cc1ccc(C(=O)c2cccs2)s1,27.2,16.2,3.8%,6.7%
COc1ccccc1NC(=O)CSc1ccc(-c2ccccn2)nn1,18.8,13.0*,-118.2%,-18.9%
CC1=C(C(=O)Nc2ccc(Cl)cc2C(=O)N2CCC(C(N)=O)CC2)SCCO1,-5.8,-5.3,0.9%,5.4%
COc1cccc(NC(=O)C2CCN(S(=O)(=O)c3ccc4[nH]c(=O)oc4c3)CC2)c1,-12.7,-0.5,1.5%,1.0%
Cc1cccc(C)c1NC(=S)N(C)CCc1ccccn1,-7.0,-3.0,2.7%,2.5%
COC(=O)C(C)NC(=O)c1ccc(C(C)(C)C)cc1 (stereo not drawn),76.9*,31.4*,-5.9%,4.6%
COc1ccccc1N1CCN(C(=O)c2cccc(C(=O)N3CCN(c4ccccc4OC)CC3)c2)CC1,-7.8,-1.4,-25.2%,-1.1%
COc1cccc(/C=C/C(=O)c2ccc[nH]2)c1,90.7*,54.6*,-24.5%,-22.8%
CC(=O)Nc1cc(C(=O)OCC(=O)c2ccccc2)ccc1C,+,34.6*,3.6%,0.6%
O=C(Nc1ccc2c(c1)OCO2)c1cc(-c2ccncc2)nc2ccccc12,20.6,18.7*,nt,-6.1%
O=c1[nH]c2ccc(Cl)cc2c(-c2ccccc2)c1N1CCN(c2ccccn2)CC1,-3.3,-4.5,-77.4%,-3.3%
O=C(COC(=O)c1nc(Cl)ccc1Cl)NCCc1ccccc1,nt,nt,nt,7.2%
Cc1ccc(NC(=O)CSCC(=O)N2CCN(c3cccc(C(F)(F)F)c3)CC2)cc1,nt,nt,nt,-25.8%
CC1=C(C(=O)Nc2cccc(C)c2C)C(c2cccs2)NC(=S)N1 (stereo not drawn),-3.1,0.4,?,16.2%
CN(C)Cc1ccc(-c2cc3onc(-c4ccccc4)c3c(=O)n2C)cc1,nt,nt,-10.9%,nt
Cc1cc(-c2ccccc2)nc(SCC(=O)N2CCCC2)n1,23.1,-3.5,2.1%,1.1%
SMILES,Shiga toxin inh,Cycloheximide cs,NS1 function inh,SARS PLP yeast
COC(=O)C1=C(C)NC(C)=C(C(=O)OC)C1C(=O)OCc1nnc(-c2ccccc2Cl)o1,nt,nt,nt,-4.3%
NC(=S)NNC(=O)c1cccc(Br)c1,-4.1,13.9,5.3%,-0.5%
CCCCCNC(=O)CCc1ccccc1,13.5,13.3*,1.1%,5.4%
CN(C)CCCC(=O)c1ccc2c(c1)OCO2,-5.7,-6.0,-10.8%,7.1%
COC1CCCN(Cc2nc(Cc3ccccc3F)no2)C1 (stereo not drawn),3.8,10.6,4.9%,-0.8%
O=S1(=O)C=C(Oc2ccc(F)cc2)c2ccccc21,26.7*,10.9*,-2.3%,-4.5%
Cc1nc2ccc(NC(=O)CCS(=O)(=O)c3ccc(Cl)cc3)cc2s1,-10.3,4.1,-1.5%,-16.8%
Cc1c(OCc2ccc(C(=O)O)o2)ccc2c3c(c(=O)oc12)CCC3,83.5*,21.2,15.8%,4.3%
COc1cc2c(cc1NC(=O)CSc1nccn1C)oc1ccccc12,68.2*,43.3*,-24.0%,-37.2%
CN(C)c1ccc(C(=O)n2nnc3ccccc32)cc1,116.3*,57.4*,-63.4%,-14.7%
CC(C)CCOCC(=O)Nc1cccc(C(=O)O)c1,120.4*,105.1*,0.3%,-1.3%
COc1cc(C)ccc1OCC(=O)NCC1CCCO1 (stereo not drawn),nt,nt,nt,10.8%
Cc1cccc(C(=O)NC(=O)Nc2c(C)cc(C)nc2C)c1,58.3*,21.4*,-6.5%,1.0%
CC(Oc1ccccc1)C(=O)N1CCN(c2ncccn2)CC1 (stereo not drawn),nt,nt,nt,-15.0%
CCOC(=O)c1sc(Nc2ccc(Br)cc2)nc1C,89.2*,29.6*,-1.8%,-1.7%
